# Screening results (PubChem)
# Sampled rows, rich in hits. Any-hit rate of the full collection: about 6.2%.
# FMDV inh: antivirals against foot and mouth disease virus; FMDV antiviral cell-based qHTS; 410,000 compounds, 1.2% hits; Potency, µM (top dose mostly 57.9 µM), for the others: top-dose activity change, negative = inhibition, usual class: inhibitors; calls by dose curve; tested in HEK293T cells; also: read-out not given here; potency is read from the fitted curve at half-maximal effect; nearly all actives have a fitted effect of over 45% in size
# HCMV inh: inhibitors of human cytomegalovirus | 410,000 compounds, 4.5% hits | HFF cells, HCMV-luciferase reporter, 72 h; hits give low values | activity change, negative = inhibition, % at 57.5 µM; in the data active = activity change below about -60%; inconclusive = no clear call, values can overlap the other calls; inactive = above about -39%
#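 After 16 h attachment at 37C, HFF cells received test compound and HCMV-luciferase (1 PFU/cell); reporter luminescence read 72 h later, data normalized against buffer-only and known inhibitor Salinomycin.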
# MARV entry inh: inhibitors of Marburg virus binding or cell entry | Marburg virus pseudotyped entry inhibition, cell reporter | Potency, µM (top dose mostly 37.8 µM), for inactives: at the top dose activity change, negative = inhibition, actives largely listed as inhibitors | 300,000 compounds, 1.8% hits | AID 540276; calls by dose curve; tested in HEK293 cells; also: potency is read from the fitted curve at half-maximal effect
# Lassa entry inh: blocks Lassa virus binding to or entry into cells; Lassa virus pseudotype entry inhibition, cell reporter; Potency, µM (titrated, usually from 37.9 µM), without a hit: at the top dose activity change, negative = inhibition, most hits filed as inhibitors; 300,000 compounds, 1.2% hits; AID 540256; calls by dose curve; tested in HEK293 cells; also: potency is read from the fitted curve at half-maximal effect; nearly all actives have a fitted effect of over 50% in size
# The depositor's hits bear a star; u = inconclusive; x = no result given; [ ] = dose if it differs, or a comment. % is scaled to controls: 0 for no effect and ±100 for the full control effect.
SMILES,FMDV inh,HCMV inh,MARV entry inh,Lassa entry inh
Cc1ccc(C(=O)CSc2cc(C)nc(SCC(=O)c3ccccc3)n2)cc1,u,-15,u,u
COc1ccccc1C(=O)Nc1ccc2c(c1)nc1n2CCN(Cc2ccccc2)C1,u,-68*,u,u
O=C(CCCn1cnc([N+](=O)[O-])n1)Nc1ccc(Cl)c(Cl)c1,x,45,u,-8%
COc1ccc(CSc2ccc(-c3nc4ccccn4c3NCc3ccccc3)cc2OC)cc1,u,-65*,x,x
CC(O)(c1ccc(F)c(F)c1)c1nc(-c2cccc(C(F)(F)F)c2)cs1 (centres undefined),-24%,-26,x,x
CC(=O)N1CCN(c2ccc(NC(=O)C(C)Oc3ccc(Cl)cc3Cl)cc2)CC1 (centres undefined),0%,0,u,-15%
COc1ccc(OC)c(Nc2ccc(Nc3cc(OC)ccc3OC)nn2)c1,u,-86*,u,-15%
CCCN(CCC)CCCNC(=O)c1cn(C)c2ccc(S(=O)(=O)N3CCOCC3)cc2c1=O,-3%,-1,u,20%[46.1 µM]
Cc1noc(C)c1CSc1nnc2ccccn12,-13%,-3,5%,6%
COc1cccc(CN2C(=O)[C@H]3Cc4c([nH]c5ccccc45)C(C)(C)N3C2=O)c1,35µM*,-19,x,x
O=C(NCc1ccccc1)C1C(c2ccc3c(c2)OCO3)=Nc2ccccc2N1C(=O)c1ccccc1 (centres undefined),7%,-21,x,x
CCOc1ccc(N2C(=O)c3[nH]nc(-c4ccc(OC)cc4)c3C2c2cccs2)cc1 (centres undefined),40µM*,-95*,7.9µM*,u
CC(=O)N1CCN(c2ccc(NC(=O)COc3ccc(Cl)cc3Cl)cc2)CC1,u,-64*,13%,-18%
CCc1c(C)sc(NC(=O)c2cc(-c3cc(OC)ccc3OC)on2)c1C#N,-10%,-68*,u,-14%
COc1ccc(CNCCC(c2ccc(C)cc2)c2ccco2)cc1 (centres undefined),-7%,-78*,28µM*,-20%[46.1 µM]
CC(=O)Oc1ccccc1C(=O)Nc1ccccc1,15%,-17,x,x
COc1ccc(C(CC(=O)O)N2C(=O)CCC2=O)cc1 (centres undefined),8%,33,-7%[46.1 µM],-2%[46.1 µM]
O=C(NCc1ccc2c(c1)OCO2)c1c[nH]c2ccc(S(=O)(=O)N3CCOCC3)cc2c1=O,-12%,29,-2%,0.52µM*
CC(=O)c1cccc(NC(=O)c2sc3nc4n(c(=O)c3c2C)CCCC4)c1,20%,-3,u,-5%[46.1 µM]
O=C(Nc1ccc(S(=O)(=O)N2CCCc3ccccc32)cc1)C1CCCO1 (centres undefined),u,24,-3%,-17%
Fc1cc(F)cc(NC(=S)Nc2ccccc2N2CCOCC2)c1,-26%,-62*,u,-9%[46.1 µM]
Clc1cccc(Nc2nc(-c3ccncc3)nc3ccccc23)c1,-20%,3,u,u
C/C(=C/C(=O)O)C(=O)Nc1cccc(C(F)(F)F)c1,0%,-18,x,x
CCS(=O)(=O)c1oc(-c2ccc(F)cc2)nc1S(=O)(=O)c1ccccc1,18µM*,-99*,u,u
CCCCOc1ccc(/C=C/C(=O)NC2=Nc3ccccc3NC(C)=C2C(=O)OCC)cc1OC,-9%,70,6.3µM*,1%[46.1 µM]
SMILES,FMDV inh,HCMV inh,MARV entry inh,Lassa entry inh
CC12CCC3C(CCC4(O)CC(O)CCC34C=O)C1(O)CCC2C1=CC(=O)OC1 (centres undefined),u,-100*,0.45µM*,0.71µM*
CC(=O)OC1C(O)C2=C3C4(C)C1C(C)(C)C(=O)CC4C3(O)C(OC(C)=O)C1(CC1C)C2=O (centres undefined),22µM*,-26,x,x
CC(Cl)=CCn1c(NCCc2ccccc2)nc2c1c(=O)n(C)c(=O)n2C,13µM*,-87*,x,x
CCc1nc(N)nc(N)c1-c1ccc(Cl)c([N+](=O)[O-])c1,u,-99*,u,u
CCc1c(C)sc(NC(=O)c2cc(-c3ccc(O)cc3)on2)c1C#N,-5%,-61*,x,x
CCN1CCN(c2ncnc3ccc(Br)cc23)CC1,-29%,-67*,-21%,-2%
COC(=O)C1=C(c2ccc3ccccc3c2)C[C@@H]2CC[C@H]1N2C(=O)NC(C)C,-3%,-63*,x,x
O=C(COc1ccc(Cl)cc1Cl)N(C1CCCCC1)C1CCS(=O)(=O)C1 (centres undefined),-13%,-5,-26%,-14%
CC(=O)c1c(C)oc2c1C(=O)c1ccccc1C2=O,u,-72*,-2%,-11%
COCCN1C(=O)CCC1(C)c1nnnn1-c1c(C)cccc1C (centres undefined),-14%,1,x,x
COc1ccc(C2CC(c3cccc(C(F)(F)F)c3)=NN2c2ccc(S(N)(=O)=O)cc2)cc1 (centres undefined),0%,-101*,x,x
C/C1=C/CCCc2cc(OS(=O)(=O)C(F)(F)F)ccc2OCC1,x,-5,x,x
c1ccc2c(CN3CCCCCC3)c[nH]c2c1,0%,-77*,u,-15%
O=C1Nc2ccccc2/C1=C/c1cnc(-c2ccccc2)[nH]1,51%,96,15%,u
CCc1ccccc1Nc1cc(C(=O)NC2CCC(C)CC2)c2ccccc2n1 (centres undefined),54%,-82*,1%[46.1 µM],u
N#C/C(=N\Nc1ccc(Cl)cc1)C(=N)N1CCCCCC1,54%,77,5%,0%
Cc1[nH][nH]c(=O)c1C(c1ccc(-c2ccc(C(=O)O)cc2)o1)c1c(C)[nH][nH]c1=O,8%,-62*,-21%[46.1 µM],15%
CSc1ccccc1C(=O)NCCc1ccc(S(=O)(=O)N2CCCCC2)cc1,-5%,-102*,18%,0%
COc1cc(C2c3cc4c(cc3OC(N3CCCCC3)C2C)OCO4)cc(OC)c1O (centres undefined),-19%,-5,-25%,u
O=C(N/N=C/c1[nH]c2ccccc2c1Cl)c1cccc(Br)c1,-16%,-32,u,-12%[46.1 µM]
COc1ccc(C(=S)N2CCN(C)CC2)cc1,5%,52,18%,16%
C(=N\Nc1nc2ccccc2[nH]1)/C1CCCCC1,19%,-87*,5%[46.1 µM],u
CC(=O)c1ccc(NC(=O)CCSCCC(=O)Nc2ccc(C(C)=O)cc2)cc1,8%,1,1%,29%
O=S(=O)(c1ccc2ccccc2c1)N1CCCOC1,10%,-12,u,-1%
CCOc1c(CNCCSc2nnnn2C)cccc1OC,-6%,8,-25%[46.1 µM],22%[46.1 µM]
Cc1nc(-c2c(-c3ccc(O)cc3O)noc2C(F)(F)F)cs1,35µM*,-67*,u,u
Cc1ccc(CNC(=O)CN2CCCN(Cc3ccc(F)cc3)S2(=O)=O)cc1,-15%,0,x,11µM*
C/C(=N/Oc1nc(C)cc(C)n1)c1ccc(Cl)cc1Cl,u,-61*,8%,-25%
CC1(C)CC(C(CCN(Cc2ccccc2)C(=O)c2ccco2)c2ccc(F)cc2)CCO1 (centres undefined),14µM*,-8,u,u
Cn1c(=O)c2c(nc(NCc3ccco3)n2C/C=C/c2ccccc2)n(C)c1=O,14µM*,-96*,13µM*,10µM*
